Experimental findings from PubChem BioAssay (NCI) are described below.

Several values for one entry are separate records, joined by “and”; a condition that tells them apart may be missing. Equal entries are not always repeated. This is part of a sample that, as a whole, favours compounds with a hit. Of some 83,000 tested, about 20% had one in any assay.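 Single-dose data. Exposure time 48 hours. Values below 10 considered active.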 Activity calls are given as the source filed them.

In this assay the test system is HL-60(TB) leukemia. As to the kind of experiment: NCI-60 one-dose screen, 48 h (100 = growth as untreated, 0 = no growth, -100 = all killed). Particulars: 10 µM unless noted.
For `C#CCOc1cccc(Nc2ncnc3c(NC(=O)C=C)cccc23)c1`, the growth was -4.75% (active).

`COc1cccc2c1nc1cccc(OC)c1[n+]2[O-]`: the growth is 0.0729% (active).

On to `Nc1c(C(=O)Nc2cccc(F)c2)sc2nc3c(cc12)C(=O)CCC3`, for which the growth is 31.2% (inactive).

Turning to `CCc1cccc2c3c(sc12)C(c1ccc(Cl)cc1)C(C#N)=C(N)O3` (stereo unspecified), the growth is -8.89% (active).

As for `Brc1c(-c2ccncc2)nc2n1CCS2`, the growth is 44.4% (inactive).

For `CSc1ccc(/C=C2\C=C(CC(=O)NCc3ccc(C(=O)c4ccccc4)cc3)c3cc(F)ccc32)cc1`, the growth is -30.3% (active).

With `CCN(CC)Cc1cc2[nH]c3c4ccc(Cl)cc4ncc3c2cc1OC`, the growth was -72.1% (active) and 94.6% (inactive).

As for `NC(=O)c1ccccc1NC(=O)c1ccccc1Cl`, the growth is 64.4% (inactive).

As to `Nc1nc(=S)c2[nH]cnc2[nH]1`, the growth is 13.9% (inactive) and -13.4% (active).

Consider `CCCCNCCC(O)c1cc2ccc(C(F)(F)F)cc2c2cc(C(F)(F)F)ccc12` (stereo unspecified), for which the growth is -62.1% (active).

As to `O=C1Nc2ccccc2/C1=C/c1cn(C(=O)c2c(Cl)cccc2Cl)c2ccccc12`, the growth was 72.1% (inactive).

For the compound `CC(C)N1C(=O)/C(=C2\SC(=S)N(C(C)C)C2=O)SC1=S`, the growth is 100% (inactive).

`Cn1c(O)c(C=NCCN=Cc2c(O)n(C)c(=O)n(C)c2=O)c(=O)n(C)c1=O`: the growth was -60% (active).

On to `COc1ccc(C(=O)c2no[n+]([O-])c2C(=O)c2ccc(OC)cc2)cc1`, for which the growth is -79.7% (active).

Take `Nc1ccccc1NC(=O)c1ccc(CCCC(=O)Nc2ccc(C3CC3N)cc2)cc1` (stereo unspecified): the growth was 24.6% (inactive).

As to `Cc1ccc2[nH]c3ccccc3c2c1`, the growth is 99.7% (inactive).

In the case of `Nc1nc2ncc(CCNc3ccc(C(=O)NC(CCC(=O)O)C(=O)O)cc3)nc2c(=O)[nH]1` (stereo unspecified), the growth was 144% (inactive).

Take `COc1ccc(C(=O)/C=C/c2c(C(F)(F)F)nc3ccccn23)cc1OC`: the growth is 2.72% (active).

Turning to `COc1ccc(-c2nn(Cc3ccccc3)c3c2-c2oncc2CC3)cc1OC`, the growth is 87.7% (inactive).

In the case of `CC(=O)N1N=C(c2ccc(Nc3nc(Nc4ccc(Cl)cc4)nc(Nc4ccc(Cl)cc4)n3)cc2)CC1c1ccco1` (stereo unspecified), the growth was 93.6% (inactive).

In the case of `COc1ccccc1P(c1ccccc1OC)c1ccccc1OC`, the growth is 101% (inactive).

For the compound `COc1cc(/C=C\c2cc(/C=C\c3ccc(O)c(OC)c3)n(C(=O)CNc3ccccc3OC)n2)ccc1O`, the growth is 25.5% (inactive).

As to `CC(=O)OCC1OC(OC(C)=O)C(OC(C)=O)C(OC(C)=O)C1OC(C)=O` (stereo unspecified), the growth is 120% (inactive) and 101% (inactive).

On to `O=C(Nc1ccc(Cl)c(C(F)(F)F)c1)Nc1ccc(-c2cccnc2)cc1N1CCC(CO)CC1`, for which the growth is -6.89% (active).

For the compound `COc1cc(-c2nc(-c3ccc(-c4nc5ccc(F)cc5[nH]4)cc3)no2)cc(OC)c1OC`, the growth was 13.4% (inactive).

On to `O=C(CN1CCCCC1)Sc1nnc2sc3ccccc3n12`, for which the growth was 98.6% (inactive).
